Data on 14 compounds can be found in ChEMBL document CHEMBL4513146, “CO-ADD screening of Karazin Kharkiv National University (Ukraine) compounds”.

Potency and affinity values are given separately.

The test system of this assay is Klebsiella pneumoniae. To be noted: Concentration 32 ug.mL-1;; ASSAY_TEST Inhibition of Bacterial Growth; detection method Absorption (OD600); MEDIA CAMHB; plate type 384well; NBS; CORNING #3640; time 18 hr.
A word on the Inhibition: it is how much of the control response was suppressed. Compound `Cc1cc2nn(CC(=O)Nc3ccc(F)cc3F)c(=O)n2c(Nc2ccc(F)c(C)c2)n1` displayed an Inhibition of 11.68%.
Regarding `CCOC(=O)c1ccc(NC(=O)Cn2nc3ccc(C(=O)Nc4cccc(C)c4)cn3c2=O)cc1`, the Inhibition is on record as 6.83%.
Consider `O=C(Cn1nc2c3cc(-c4ccc(F)cc4)nn3ccn2c1=O)NCc1ccccc1Cl`, for which the Inhibition was 7.72%.
In the case of `COc1ccc(NC(=O)c2ccc3nn(CC(=O)Nc4ccc(C)c(F)c4)c(=O)n3c2)cc1`, the Inhibition is reported as 0.39%.
As to `COc1ccc(C(C)NC(=O)CCc2nnc3ccc(-c4ccc(C)c(C)c4)nn23)cc1OC` (centres undefined), the Inhibition was 11.56%.
On to `CSc1cccc(NC(=O)Cn2nc3c(Oc4ccccc4C)nccn3c2=O)c1`, for which the Inhibition is 7.38%.
Regarding `O=S(=O)(c1ccc2nncn2c1)N(Cc1ccccc1F)c1ccc2c(c1)OCO2`, the Inhibition is 9.89%.
With `Cc1ccc(CNC(=O)CSc2nnc3c4cc(-c5ccc(C)cc5)nn4ccn23)cc1` the figure was 11.71%; with `CCN(C(=O)Cn1nc2nc(Nc3ccc(F)cc3)ccn2c1=O)c1ccccc1`, 8.48%.
`COc1cccc(-n2ccn3c(SCC(=O)c4cc(C)c(C)cc4C)nnc3c2=O)c1` returned an Inhibition of 11.25%.
The compound `Cc1cc2nn(CC(=O)Nc3cc(F)ccc3F)c(=O)n2c(Nc2ccc(F)c(C)c2)n1` came in with an Inhibition of 12.97%.
To `COc1cccc(-n2ccn3c(SCc4ccccc4Cl)nnc3c2=O)c1` belongs 8.33%.
`O=C(Cn1nc2ccc(-c3ccccc3)nn2c1=O)Nc1ccc(F)c(Cl)c1` returned an Inhibition of 7.19%.
`Cc1nnc2ccc(S(=O)(=O)N(Cc3cccc(F)c3)c3cccc(F)c3)cn12` registered an Inhibition of 2.6%.
